Results from PubChem BioAssay AID2330 (Broad Institute, 2010).
The campaign covered roughly 37,000 compounds. About 2,800 (7.6%) were called active. Roughly 1% stayed inconclusive and do not appear here. The list comes from a sample in which actives are over-represented; it also holds similar structures and randomly drawn compounds. A number with no mark means an inactive call. Rule as the data show it: active = inhibition above about 80%; inconclusive = no clear call, values can overlap the other calls; inactive = below that.

assay: NOMO-1 AML cell viability reduction, primary screen, STK33 inhibitor project, CellTiter-Glo luminescence (AID 2330); settings: NOMO-1 AML viability, 72 h, stronger effect = higher value, concentration not given here

SMILES | inhibition
C[C@H](CO)N1C[C@H](C)[C@@H](CN(C)Cc2ccc3c(c2)OCO3)Oc2c(cccc2N(C)C)C1=O | 21.9%
C[C@H]1CN([C@@H](C)CO)C(=O)c2cc(NC(=O)c3ccncc3)ccc2O[C@H]1CN(C)Cc1ccc(C(=O)Nc2ccccc2N)cc1 | 107% (active)
C[C@H](CO)N1C[C@H](C)[C@H](CN(C)S(=O)(=O)c2ccc(Cl)cc2)Oc2ccc(NC(=O)C3CCCCC3)cc2C1=O | 7.26%
COc1ccc(S(=O)(=O)Nc2cccc3c2O[C@@H](CN(C)Cc2ccc(-c4ccccc4)cc2)[C@H](C)CN([C@H](C)CO)C3=O)cc1 | 22.4%
C[C@@H]1CN([C@@H](C)CO)C(=O)c2cccc(NC(=O)Nc3ccc(F)cc3)c2O[C@H]1CN(C)C(=O)Nc1ccc(F)cc1 | -5.44%
Cc1ccc(S(=O)(=O)Nc2ccc3c(c2)C(=O)N([C@@H](C)CO)C[C@H](C)[C@@H](CN(C)Cc2ccc4c(c2)OCO4)O3)cc1 | 24.6%
C[C@@H]1CN([C@H](C)CO)C(=O)c2cc(NC(=O)Nc3ccc4c(c3)OCO4)ccc2O[C@@H]1CN(C)Cc1ccc(C(F)(F)F)cc1 | 50.9%
C[C@H](CO)N1C[C@H](C)[C@H](CN(C)C(=O)NC2CCCCC2)Oc2ccc(NC(=O)c3ccncc3)cc2CC1=O | -3.17%
Cc1c(Cl)cccc1NC(=O)Cn1cc(C(=O)c2cccs2)c2ccccc21 | 88.1% (active)
Cc1ccc(S(=O)(=O)Nc2ccc3c(c2)C(=O)N([C@@H](C)CO)C[C@@H](C)[C@@H](CN(C)Cc2ccc(C(=O)Nc4ccccc4N)cc2)O3)cc1 | 110% (active)
COC(=O)c1scc(S(=O)(=O)C(C)(C)C)c1-n1cccc1 | 100% (active)
O=C(Nc1cccnc1)c1cc2c(s1)-c1ccccc1CC2 | 108% (active)
COc1ccc(NC(=O)Nc2ccc3c(c2)CC(=O)N([C@H](C)CO)C[C@H](C)[C@H](CN(C)Cc2ccncc2)O3)cc1 | -3.73%
C[C@@H]1CN([C@H](C)CO)C(=O)c2cccc(NC(=O)c3nc4ccccc4s3)c2O[C@H]1CN(C)Cc1ccccc1 | 96.6% (active)
COc1ccc(NC(=O)N(C)C[C@@H]2Oc3c(NC(=O)Nc4cccc5ccccc45)cccc3C(=O)N([C@@H](C)CO)C[C@H]2C)cc1 | 33.8%
C[C@@H]1CN([C@H](C)CO)C(=O)Cc2cc(NC(=O)Cn3cnnn3)ccc2O[C@H]1CN(C)Cc1ccc(C(F)(F)F)cc1 | -4.05%
C[C@@H]1CN([C@H](C)CO)C(=O)Cc2cc(NC(=O)Nc3ccc(F)cc3)ccc2O[C@@H]1CN(C)Cc1ccc2c(c1)OCO2 | 31%
Cc1noc(C)c1NC(=O)Nc1cccc2c1O[C@@H](CN(C)CC1CCCCC1)[C@H](C)CN([C@@H](C)CO)C2=O | -7.61%
Cc1ccc(S(=O)(=O)Nc2ccc3c(c2)CC(=O)N([C@H](C)CO)C[C@@H](C)[C@H](CN(C)Cc2ccc(C(F)(F)F)cc2)O3)cc1 | 108% (active)
C[C@@H]1O[C@@H](O[C@H]2[C@@H](Oc3cc(O)c4c(c3)O[C@H](c3ccc(O)cc3)CC4=O)O[C@H](CO)[C@@H](O)[C@@H]2O)[C@H](O)[C@H](O)[C@H]1O | -11.7%
C[C@H]1CN([C@@H](C)CO)C(=O)c2cc(NC(=O)Nc3ccc4c(c3)OCO4)ccc2O[C@@H]1CN(C)CC1CCCCC1 | 31.9%

SMILES | inhibition
C[C@@H]1CN([C@@H](C)CO)C(=O)c2cc(NC(=O)Nc3cccc4ccccc34)ccc2O[C@H]1CN(C)Cc1ccc(Oc2ccccc2)cc1 | 115% (active)
COc1ccc(NC(=O)Nc2cccc3c2O[C@H](CN(C)S(=O)(=O)c2cccs2)[C@H](C)CN([C@@H](C)CO)C3=O)cc1 | 34.9%
COc1ccc(CN(C)C[C@H]2Oc3c(NS(=O)(=O)c4ccc(Cl)cc4)cccc3C(=O)N([C@H](C)CO)C[C@@H]2C)cc1 | -1.33%
NC(=O)CSc1oc(-c2cccs2)nc1S(=O)(=O)c1ccccc1 | 11.4%
COc1ccc(S(=O)(=O)N(C)C[C@H]2Oc3ccc(NS(=O)(=O)c4ccc(C)cc4)cc3CC(=O)N([C@@H](C)CO)C[C@@H]2C)cc1 | 16.4%
COC(=O)c1cc(OC)c(OC)cc1NC(=O)COc1ccc(Cl)cc1 | 15.1%
O=C(O)c1c(Br)c(Br)c(Br)c(Br)c1-c1c2ccc(=O)cc-2oc2cc(O)ccc12 | 21.5%
C[C@@H]1CN([C@H](C)CO)C(=O)c2cccc(NC(=O)CCCCCC(=O)Nc3ccccc3N)c2O[C@@H]1CN(C)C(=O)Nc1ccccc1 | 7.63%
C[C@@H]1CN([C@@H](C)CO)C(=O)c2cccc(NC(=O)Nc3ccc(F)cc3)c2O[C@@H]1CN(C)Cc1ccc(C(=O)O)cc1 | 0.82%
COc1cc(O)c2c(=O)c(O[C@@H]3O[C@@H](CO)[C@H](O)[C@H]3O[C@@H]3O[C@@H](C)[C@H](O)[C@@H](O)[C@H]3O)c(-c3ccc(O)cc3)oc2c1 | 16.7%
O=[N+]([O-])c1ccc(NCCNCc2cccnc2)cc1 | -20%
COc1ccc(NC(=O)N(C)C[C@@H]2OCCCC[C@@H](C)Oc3ccc(NS(=O)(=O)c4c(C)noc4C)cc3C(=O)N([C@H](C)CO)C[C@@H]2C)cc1 | 7.62%
C[C@H]1CN([C@@H](C)CO)C(=O)c2cccc(NC(=O)C3CCCCC3)c2O[C@H]1CN(C)Cc1ccc(C(F)(F)F)cc1 | 45.9%
C[C@@H]1CN([C@H](C)CO)C(=O)c2cc(NC(=O)Cc3cn(C)c4ccccc34)ccc2O[C@H]1CN(C)S(C)(=O)=O | 15.5%
C[C@@H]1CN([C@H](C)CO)C(=O)c2cccc(NC(=O)Nc3cccc4ccccc34)c2O[C@@H]1CN(C)Cc1ccccc1 | 47.5%
Cc1ccc(NC(=O)CSc2ncnc3sc(C)c(C)c23)cc1 | 11.3%
C[C@H](CO)N1C[C@H](C)[C@@H](CN(C)Cc2ccc(Cl)c(Cl)c2)Oc2c(NC(=O)C3CCCCC3)cccc2C1=O | 102% (active)
Cc1nnc(SCC(=O)Nc2cc(Cl)ccc2C)s1 | 22.1%
CCN1CCN(C(=O)N[C@@H](C(=O)N[C@@H]2C(=O)N3C(C(=O)O)=C(CSc4nnnn4C)CS[C@H]23)c2ccc(O)cc2)C(=O)C1=O | 16.9%
O=C(CSc1nnc(-c2ccncc2)n1-c1ccc(Cl)cc1)Nc1ccc(C(=O)O)cc1 | -34.2%
Cc1ccc(-n2nnnc2-c2cnn(-c3ccccc3)c2C)cc1 | 29.6%

SMILES | inhibition
C[C@H]1CN([C@@H](C)CO)C(=O)c2cccc(NC(=O)C3CCCCC3)c2O[C@H]1CN(C)C(=O)NC1CCCCC1 | -16%
C[C@H](CO)N1C[C@H](C)[C@@H](CN(C)Cc2ccc(C(=O)Nc3ccccc3N)cc2)Oc2c(NC(=O)C3CC3)cccc2C1=O | 106% (active)
Nc1nnc(SCC(=O)Nc2ccc(F)c(Cl)c2)s1 | 10%
CC(C)NC(=O)N(C)C[C@@H]1Oc2c(NC(=O)c3nc4ccccc4s3)cccc2C(=O)N([C@H](C)CO)C[C@H]1C | -10.2%
COc1ccc(S(=O)(=O)Nc2ccc3c(c2)C(=O)N([C@@H](C)CO)C[C@H](C)[C@H](CN(C)Cc2ccc(C(F)(F)F)cc2)O3)cc1 | 50.5%
N#Cc1cccc(CSc2nnc(CCCO)n2-c2ccccc2)c1 | -3.86%
C[C@@H]1CN([C@@H](C)CO)C(=O)c2cccc(NC(=O)Nc3ccccc3)c2O[C@H]1CN(C)Cc1ccccc1 | 117% (active)
Cc1ccc(NC(N)=O)cc1 | 0.872%
C[C@@H]1CN([C@H](C)CO)C(=O)Cc2cc(NC(=O)Nc3cccc4ccccc34)ccc2O[C@@H]1CN(C)Cc1ccc(C(=O)O)cc1 | 20.5%
C[C@H]1CN([C@@H](C)CO)C(=O)c2cccc(NS(=O)(=O)c3ccc(F)cc3)c2O[C@@H]1CN(C)Cc1ccncc1 | -1.34%
Cc1ccc(OCC(=O)Nc2cccc(NC(=O)c3ccco3)c2)cc1C | 30.6%
CC(C)NC(=O)Nc1ccc2c(c1)CC(=O)N([C@H](C)CO)C[C@@H](C)[C@@H](CN(C)C(=O)Nc1ccc3c(c1)OCO3)O2 | 21.8%
Cc1noc(C)c1S(=O)(=O)Nc1ccc2c(c1)CC(=O)N([C@H](C)CO)C[C@@H](C)[C@@H](CN(C)Cc1ccc(C(=O)O)cc1)O2 | -16.8%
COC(=O)COc1cccc(NC(=O)c2cc(OC)c(OC)c(OC)c2)c1 | 124% (active)
CCC(Oc1cccc(NC(=O)c2ccccc2[N+](=O)[O-])c1)C(=O)c1ccccc1 (configuration not stated) | 2.87%
CN1C(=O)C(O)(CC(=O)c2ccco2)c2cc([N+](=O)[O-])ccc21 (configuration not stated) | 36.2%
COc1c(C)c2c(c(O)c1C/C=C(\C)CCC(=O)O)C(=O)OC2 | 139% (active)
CC(C)c1ccc(OCC(O)Cn2cnc3ccccc32)cc1 (configuration not stated) | 52%
COc1ccc(S(=O)(=O)Nc2ccc3c(c2)C(=O)N([C@@H](C)CO)C[C@H](C)[C@@H](CN(C)Cc2ccc(C(F)(F)F)cc2)O3)cc1 | 33.8%
COc1cc([C@H]2OC[C@H]3[C@@H]2CO[C@@H]3c2cc(OC)c(O[C@@H]3O[C@H](CO)[C@@H](O)[C@H](O)[C@H]3O)c(OC)c2)cc(OC)c1O | -2.62%
